Assay results as given in PubChem BioAssay (NCI).
Compounds without any hit were thinned out: in the full panel of roughly 83,000, 20% have a hit.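 Plates (96-well) were seeded with cells, treated with compound at one concentration, and incubated for 48 hours before percent growth was determined.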 The source made the active and inactive calls. Rule for the calls: active = growth percent below 10; inactive = the rest.

System: EKVX NSCLC
Assay: NCI-60 one-dose screen, 48 h (100 = growth as untreated, 0 = no growth, -100 = all killed)
Conditions: 10 µM unless noted

Structure (SMILES) | growth
O=C1Nc2ccccc2/C1=N/N=C/c1c[nH]c2ccccc12 | 21.8% (inactive)
Cc1nc2ccc(C(=O)NCc3cc(C(=O)O)c(C)o3)cc2nc1C | 105% (inactive)
Cc1ccc(S(=O)(=O)NN/C(N)=N\S(=O)(=O)c2cc(C)c(Cl)cc2SCc2ccccc2)cc1 | 107% (inactive)
COc1ccc(-c2nnc(SCC(=O)NC3=NN=C(c4ccccc4)CS3)o2)cc1 | 101% (inactive)
Cn1ncc2c(Nc3ccc(Br)cc3)nc(Nc3ccc(Br)cc3)nc21 | 41% (inactive)
Cc1cn(C2CCCCC2)c(=O)[nH]c1=O | 121% (inactive)
Cl.Fc1c[c-]c(-c2ccccn2)c(F)c1.[Pt].c1ccc(P(c2ccccc2)C([PH+](c2ccccc2)c2ccccc2)[PH+](c2ccccc2)c2ccccc2)cc1 | 20.8% (inactive)
N=C(N)c1ccc(-c2ccc(-c3ccc(Cl)c(Cl)c3)o2)cc1 | 69.8% (inactive)
Cc1cc(=O)c2cc3nc(-c4cccnc4)oc3c(Br)c2o1 | 98.9% (inactive)
C=C1C(=O)O[C@H]2[C@H]1CC/C(COC(=O)/C=C/C(=O)NCc1ccc(Cn3c(=O)sn(-c4ccccc4)c3=O)cc1)=C\CC[C@@]1(C)O[C@@H]21 | 52.3% (inactive)
Cc1ccc(/C=C(\C#N)n2nnc3cc(Cl)c(Cl)cc32)cc1 | 36.5% (inactive)
N=C(N)c1ccc(-c2ccc(-c3ccc(Cl)c(Cl)c3)o2)nc1 | 97.3% (inactive)
COc1ccccc1C(=O)NC(=S)Nc1ccc(-c2nc3ccccc3[nH]2)cc1 | 91.1% (inactive)
COC(=O)c1ccc2oc(NC(=O)c3ccc(N4CCOCC4)c([N+](=O)[O-])c3)nc2c1 | 96.6% (inactive)
